High-throughput results: PubChem, National Center for Advancing Translational Sciences (NCATS)
LmPK inhibitor: qHTS Assay for Inhibitors of Leishmania Mexicana Pyruvate Kinase (LmPK); Q27686; purified LmPK, Kinase-Glo ATP luminescence, 1 h; Potency, µM (highest dose often 57.5 µM), inactives show top-dose activity change, negative = inhibition, hits mostly inhibitors; actives 0.37% (n = 290,000); AID 1721, 2009; note: potency is the fitted concentration of half-maximal effect; % is set by controls: 0 for no effect and ±100 for the full control effect
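Purified LmPK (0.1 nM) converted ADP (0.1 mM) to ATP with PEP (0.5 mM) in imidazole buffer pH 7.2 with KCl and MgCl2, 1 h at room temperature. ATP was read by Kinase-Glo luminescence; data normalized to uninhibited and no-enzyme controls.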
RE007 growth inh: qHTS Assay for Inhibitors of the HIV-1 protein Vpr; S. pombe RE007 Vpr strain, BacTiter-Glo ATP luminescence, 24 h; Potency, µM (highest dose often 92.2 µM), without a hit: at the top dose activity change, negative = less growth, hits mostly inhibitors; actives 0.21% (n = 360,000); AID 651644, 2012; active = well fitted falling curve with a large enough effect; inconclusive = small, poorly fitted or top-dose-only effect; inactive = no such curve, though single readings can be large or run the other way; note: potency is the fitted concentration of half-maximal effect; % is set by controls: 0 for no effect and ±100 for the full control effect; nearly all actives have a fitted effect of over 50% in size
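Fission yeast RE007 carrying one integrated HIV-1 vpr copy, seeded at OD 0.01 in PMG+AL medium with 23 nL pinned compound. Grown 24 h at 30 degrees; viability read by BacTiter-Glo luminescence after 5 min.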
Shiga inhibitor: A qHTS for Small Molecule Inhibitors of Shiga Toxin; Vero cells, Shiga toxin protein synthesis inhibition reporter; inhibition, % at 38.7 µM; actives 9.2% (n = 290,000); in the data active = inhibition mostly above about 28%, no sharp cut-off; inactive = mostly below about 43%; note: 0% is about no effect
Tb PYK inh: qHTS of Trypanosoma Brucei Inhibitors; TbPYK enzyme, Kinase-Glo Plus ATP luminescence, 45 min; pyruvate kinase (Trypanosoma brucei), Q57TT1; Potency, µM (top dose mostly 76.8 µM), for the others: top-dose activity, negative = inhibition, actives largely listed as inhibitors; actives 0.12% (n = 410,000); note: potency is the fitted concentration of half-maximal effect; % is set by controls: 0 for no effect and ±100 for the full control effect; nearly all actives have a fitted effect of over 50% in size
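Glycolytic pyruvate kinase of T. brucei was incubated with substrate, test compound and 130 uM ADP for 45 minutes at room temperature. Luminescent Kinase-Glo Plus signal was measured after 10 minutes.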
FBPA Giardia inh: qHTS Assay for Inhibitors of Fructose-1,6-bisphosphate Aldolase from Giardia Lamblia; A8B2U2; purified Giardia FBPA; Potency, µM (doses to about 59.6 µM), for the others: top-dose activity, negative = inhibition, actives largely listed as inhibitors; actives 0.71% (n = 290,000); AID 2451, 2010; note: potency is the fitted concentration of half-maximal effect; % is set by controls: 0 for no effect and ±100 for the full control effect; nearly all actives have a fitted effect of over 55% in size
Target sequence (A8B2U2 whole entry, looked up): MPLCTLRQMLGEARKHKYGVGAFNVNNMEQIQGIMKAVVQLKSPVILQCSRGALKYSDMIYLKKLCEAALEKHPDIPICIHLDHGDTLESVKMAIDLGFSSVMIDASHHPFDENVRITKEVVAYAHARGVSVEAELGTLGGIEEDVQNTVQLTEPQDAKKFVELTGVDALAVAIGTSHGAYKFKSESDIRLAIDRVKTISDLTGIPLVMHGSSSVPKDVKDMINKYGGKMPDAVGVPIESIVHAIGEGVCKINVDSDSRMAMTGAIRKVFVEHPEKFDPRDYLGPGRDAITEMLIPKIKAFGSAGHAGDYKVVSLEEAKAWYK
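Giardia FBPA (40 nM reagent) was preincubated 10 min at RT with compound (up to 57.5 uM final), then substrate plus GAPDH/TPI/NAD/arsenate coupling system with diaphorase/resazurin was added; resorufin fluorescence (525/598 nm) was read after 20 min.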
CHX counter: Cycloheximide Counterscreen for Small Molecule Inhibitors of Shiga Toxin; cell reporter, cycloheximide protein synthesis inhibition counterscreen; max response, %; actives 12% (n = 300,000); in the data active = max response mostly above about 13%, no sharp cut-off; inactive = mostly below about 14%; note: read at 38.3 µM for the half of the compounds with a filed dose; 0% is about no effect
The depositor's hits bear a star; [ ] = remark or other dose. The entries come from a sample that favours hits as a whole. Unless noted, calls come from the whole dose curve; as a rule, active = well fitted curve in the direction sought with a large enough effect; inconclusive = small, poorly fitted or top-dose-only effect, or another doubt; inactive = no such curve, though single readings can be large; an effect the other way counts as inactive or inconclusive.

For COc1cc(/C=N/NC(=O)c2nonc2N)cc(OC)c1OC the results were LmPK inhibitor -2%, RE007 growth inh 13%, Shiga inhibitor 87*, Tb PYK inh -1%, FBPA Giardia inh -1% and CHX counter 32*.
`CCN(CC)S(=O)(=O)c1ccc(/C=C/C(=O)Nc2cccc(F)c2)cc1` gave LmPK inhibitor 1%, RE007 growth inh 34%, Shiga inhibitor 28, Tb PYK inh -7%, FBPA Giardia inh -3% and CHX counter 33*.
Screening O=C(Nc1cc(C(F)(F)F)ccc1-n1cncn1)c1ccc([N+](=O)[O-])o1 returned RE007 growth inh -17% and Tb PYK inh 1%.
For C=CCNc1ncnc2c1[nH]c1ccc(C)cc12 the results were LmPK inhibitor 3%, RE007 growth inh -12%, Shiga inhibitor 79*, Tb PYK inh 1%, FBPA Giardia inh -11% and CHX counter 43*.
`O=C(Cn1ccc([N+](=O)[O-])n1)Nc1nc2ccccc2s1` gave LmPK inhibitor -4%, RE007 growth inh 16%, Shiga inhibitor 86*, Tb PYK inh -3%, FBPA Giardia inh 5% and CHX counter 26.
`O=C1c2ccccc2C(=O)N1CCSc1ccccc1` gave LmPK inhibitor -4%, RE007 growth inh -16%, Shiga inhibitor 61, Tb PYK inh 3%, FBPA Giardia inh 0% and CHX counter 34*.
Screening CC(C)Oc1ccc(CNC(=O)c2ccc(CS(=O)Cc3ccccc3Cl)o2)cc1 (configuration not stated) returned Tb PYK inh 0%.
For CCCC(=O)c1cc2c(cc1NC(=O)c1cccs1)OCCO2 the results were LmPK inhibitor 4%, RE007 growth inh 22%, Shiga inhibitor -7, Tb PYK inh -2%, FBPA Giardia inh 2% and CHX counter -5.
For COc1ccc(CNC(=O)c2cc3ccccc3oc2=O)cc1 the results were LmPK inhibitor -5%, RE007 growth inh 6%, Shiga inhibitor 3, Tb PYK inh 8%, FBPA Giardia inh 6% and CHX counter -2.
CC(C)OCCCNc1ncnc2c1cnn2-c1ccccc1 was read as LmPK inhibitor 2%, RE007 growth inh -3%, Shiga inhibitor 55*, Tb PYK inh 0%, FBPA Giardia inh 1% and CHX counter 11.
`O=c1cc(-c2ccc(O)cc2)oc2cc(OC3OC(CO)C(O)C(O)C3O)c(C3OC(CO)C(O)C(O)C3O)c(O)c12` (configuration not stated) gave Shiga inhibitor -3, FBPA Giardia inh 1% and CHX counter 1.
Cc1cccc(NC(=S)NCC23C=CC(O2)C2C(=O)N(c4ccc(Cl)cc4)C(=O)C23)c1 (configuration not stated) was read as LmPK inhibitor -6%, RE007 growth inh 3.5µM*, Shiga inhibitor -7, Tb PYK inh -23%, FBPA Giardia inh -3% and CHX counter 6.
`O=C(N/N=C/c1ccc(O)cc1O)NC12CC3CC(CC(C3)C1)C2` gave LmPK inhibitor 1%, RE007 growth inh -16%, Shiga inhibitor 33*, Tb PYK inh -3%, FBPA Giardia inh 7% and CHX counter 24*.
`Nn1c(-c2cccs2)nc2sc3c(c2c1=O)CCCC3` gave LmPK inhibitor -16%, RE007 growth inh inconclusive, Shiga inhibitor 108*, Tb PYK inh 7%, FBPA Giardia inh -3% and CHX counter 35*.
For Oc1c(-c2cc(-c3ccco3)[nH]n2)ccc2ccccc12 the results were LmPK inhibitor -1%, RE007 growth inh 4%, Shiga inhibitor 149*, Tb PYK inh 3%, FBPA Giardia inh -8% and CHX counter 48*.
Screening COc1ccc(Br)cc1S(=O)(=O)Nc1cc(-c2cn3ccccc3n2)ccc1C returned Tb PYK inh -3%.
Screening O=C(Nc1nc2c(Cl)cccc2s1)c1ccc([N+](=O)[O-])o1 returned LmPK inhibitor -3%, RE007 growth inh -15%, Tb PYK inh -1%, FBPA Giardia inh -4% and CHX counter 2.
For C/C(=N\NC(=O)c1cc(O)ccc1O)c1cccc(NC(=O)c2ccc(Cl)cc2)c1 the results were LmPK inhibitor 1%, RE007 growth inh 3%, Shiga inhibitor 78*, Tb PYK inh -20% and CHX counter 47*.
Screening CC(OC(=O)c1ccccc1Nc1ccc(SC(F)F)cc1)C(N)=O (configuration not stated) returned LmPK inhibitor -1%, RE007 growth inh 48%, Shiga inhibitor -5, Tb PYK inh -8%, FBPA Giardia inh 3% and CHX counter -1.
Screening COC(=O)Cc1c(C)c2ccc(OC3CCCCC3=O)c(C)c2oc1=O (configuration not stated) returned LmPK inhibitor 2%, RE007 growth inh -9%, Shiga inhibitor 40, Tb PYK inh -4%, FBPA Giardia inh -10% and CHX counter 16.
`CC1CN(C(=O)Nc2ccc3snnc3c2)c2ccccc21` (configuration not stated) gave LmPK inhibitor 6%, RE007 growth inh -2%, Shiga inhibitor 36*, Tb PYK inh -9%, FBPA Giardia inh -24% and CHX counter 27*.
For O=C(Cc1cccs1)N=Nc1c(O)[nH]c2ccc(Br)cc12 the results were LmPK inhibitor -1%, RE007 growth inh 16%, Shiga inhibitor -4, Tb PYK inh 2%, FBPA Giardia inh 6% and CHX counter -2.
`COc1ccc(C(=O)Nc2ccc3oc(-c4ccc(OC)cc4)nc3c2)cc1` gave Tb PYK inh 2%.
O=Cc1ccc(C(=O)OCC(=O)N2CCCC2)cc1 was read as LmPK inhibitor -3%, RE007 growth inh 2%, Shiga inhibitor 18, Tb PYK inh 1%, FBPA Giardia inh 5% and CHX counter -2.
Screening CC(C)CCC(=O)N1CCOC1=O returned LmPK inhibitor -1%, RE007 growth inh 4%, Shiga inhibitor -5, Tb PYK inh 6%, FBPA Giardia inh -13% and CHX counter -3.
For O=C(NCC1CCCO1)c1cc2ccccc2cc1O (configuration not stated) the results were RE007 growth inh -19% and Tb PYK inh 3%.
`O=C(Cn1nc(Cc2cccnc2)c2ccccc2c1=O)Nc1ccc(F)c(Cl)c1` gave Tb PYK inh -2%.
